Screens (PubChem BioAssay)
PNC inhibitor: blocks assembly of the perinucleolar compartment; PC3M PTB-GFP, PNC prevalence imaging, 16 h; active compounds read low; activity change (PNC), negative = inhibition, % at 10 µM; hit rate 3.1% among 140,000;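 active means readout at or below -70, meaning at least 70% loss of cells showing the perinucleolar compartment, a nuclear body marking cancer cells; inconclusive means readout between -30 and a set limit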
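Read-out is percentage of cells bearing a perinucleolar compartment, from automated 20x imaging of fixed, Hoechst-stained PC3M PTB-GFP cells. Cells were seeded 4 h, then exposed 16 h to compound (23 nl of library stock) in duplicate plates.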
Lamin A splicing: modulators of lamin A splicing; HeLa LMNA splicing GFP/RFP minigene ratio, 48 h; Potency, µM (series often up to 46.1 µM), hits mostly inhibitors; hit rate 0.01% among 200,000; AID 1487; active means well fitted inhibition curve with a large enough effect in the signal ratio, with a control signal flat, not every such curve was filed as active; inconclusive means small, poorly fitted or top-dose-only effect, or effect the other way, or a change in a side signal; the % refers to the signal ratio
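S3 HeLa cells stably expressing lamin A-EGFP splicing minigene plus DsRed2, 600 cells/well, 48 h compound exposure at 37C. Laser-scanning cytometry; analysed as GFP (500-530 nm)/RFP (575-640 nm) total intensity ratio; 0.5% DMSO vehicle.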
ALDH1A1 inh: inhibitors of human aldehyde dehydrogenase 1A1; hit rate 7.3% among 220,000; AID 1030; Purified ALDH1A1, NADH fluorescence, propionaldehyde substrate; Potency, µM (highest dose often 75.3 µM), hits mostly inhibitors; P00352
12-hLO inh: blocks human 12-lipoxygenase activity; P18054; purified 12-hLO, xylenol orange hydroperoxide absorbance; Potency, µM (highest dose often 57.1 µM), usual class: inhibitors; hit rate 0.12% among 150,000; AID 1452; active means well fitted inhibition curve with a large enough effect; inconclusive means small, poorly fitted or top-dose-only effect; further: nearly all actives have a fitted effect of over 55% in size
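Purified human 12hLO (150 nM final) was preincubated with compounds for 15 min at room temperature in 25 mM Hepes pH 7.0, 0.01% Triton X-100, then reacted with 40 uM arachidonic acid for 30 min. Hydroperoxide was detected with ferrous iron/xylenol orange.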
HPGD block: HPGD (human) dehydrogenase inhibition; Potency, µM, hits mostly inhibitors; AID 894; hit rate 4.3% among 150,000; purified HPGD, NADH fluorescence kinetic, PGE2 substrate
Target sequence (P15428 whole entry, looked up): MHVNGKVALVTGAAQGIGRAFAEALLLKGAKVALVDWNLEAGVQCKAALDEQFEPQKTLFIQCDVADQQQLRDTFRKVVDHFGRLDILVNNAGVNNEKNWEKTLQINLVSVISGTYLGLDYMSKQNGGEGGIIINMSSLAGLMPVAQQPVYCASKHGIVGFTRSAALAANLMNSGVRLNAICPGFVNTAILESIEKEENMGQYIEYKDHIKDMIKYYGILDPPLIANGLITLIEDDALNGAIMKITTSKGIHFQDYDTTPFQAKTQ
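20 nM HPGD preincubated 15 min at room temperature with compound in 50 mM Tris-HCl pH 8, 0.01% Tween 20. Started with 1 mM NAD+ and 30 uM prostaglandin E2; NADH fluorescence (360/450 nm) read 5 times over 30-s intervals, last minus first.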
Numbers stand for hits; [ ] = dose if it differs, or a comment. Rows were chosen to be rich in hits. Some 10% of all compounds tested hit in one or more screens of this group. Unless noted, the call rests on the fitted dose curve; in most records, active means well fitted inhibition curve with a large enough effect (not every such curve was filed as active); inconclusive means small, poorly fitted or top-dose-only effect, or another doubt; inactive means no such curve, though single readings can be large or run the other way.

`Cc1cccc2c1N(CCOc1ccc(C(C)(C)C)cc1)C(=O)C2=O` gave PNC inhibitor inactive, Lamin A splicing inactive, ALDH1A1 inh 0.5µM, 12-hLO inh inactive and HPGD block inactive.
For CC(C)CCn1cnc2c(sc3nc4c(cc32)CSC(C)(C)C4)c1=O the results were PNC inhibitor inconclusive, Lamin A splicing inactive, ALDH1A1 inh 1.8µM, 12-hLO inh inactive and HPGD block inactive.
`O=C1CN(c2ccccc2Cl)C(=O)CN1c1ccccc1Cl` gave PNC inhibitor inactive, Lamin A splicing inactive, ALDH1A1 inh inactive, 12-hLO inh inactive and HPGD block inactive.
`COc1ccc(C(=O)NCc2ccccc2)cc1Br` gave PNC inhibitor inactive, Lamin A splicing inactive, ALDH1A1 inh inactive, 12-hLO inh inactive and HPGD block inactive.
For Cc1ccc(NC(=O)COc2cccnc2[N+](=O)[O-])cc1S(=O)(=O)N1CCCCC1 the results were PNC inhibitor inactive, Lamin A splicing inconclusive, ALDH1A1 inh inconclusive, 12-hLO inh inactive and HPGD block inactive.
`CC1C/C(=C\c2cccnc2)C(=O)/C(=C/c2cccnc2)C1` (configuration not stated) gave PNC inhibitor -116, Lamin A splicing inconclusive, ALDH1A1 inh inactive, 12-hLO inh inactive and HPGD block inactive.
`Clc1ccc2nc(SCc3nnc(-c4ccccc4)o3)[nH]c2c1` gave PNC inhibitor inactive, Lamin A splicing inconclusive, ALDH1A1 inh 11.2µM, 12-hLO inh inactive and HPGD block 17.8µM.
Cc1ccc(OC(=O)c2sc(Cl)nc2C)cc1C was read as PNC inhibitor inactive, Lamin A splicing inactive, ALDH1A1 inh 20µM, 12-hLO inh inactive and HPGD block inactive.
For CC1(C)CC(=O)C(C=Nc2ccc3c(c2)OCO3)=C(O)C1 the results were PNC inhibitor inconclusive, Lamin A splicing inactive, ALDH1A1 inh 12.6µM, 12-hLO inh inactive and HPGD block inactive.
For O=C(NC1CC(=O)N(c2ccc(Cl)cc2)C1)C(=O)c1c[nH]c2ccccc12 (configuration not stated) the results were Lamin A splicing inactive.
Screening CC(C)(C)NC(=O)C(c1ccco1)N(Cc1ccc(F)cc1)C(=O)c1snc(C(N)=O)c1N (configuration not stated) returned PNC inhibitor inactive, Lamin A splicing inactive, ALDH1A1 inh inactive, 12-hLO inh inactive and HPGD block inactive.
Screening CCN(CC)Cc1c(O)ccc2c(=O)c(Oc3ccccc3OC)coc12 returned PNC inhibitor -80, Lamin A splicing inactive, ALDH1A1 inh inconclusive, 12-hLO inh inactive and HPGD block inconclusive.
O=C(c1ccco1)c1nnn(Cc2ccccc2)c1-c1ccccc1 was read as PNC inhibitor inconclusive, Lamin A splicing inactive, ALDH1A1 inh 11.2µM, 12-hLO inh inactive and HPGD block inactive.
COC(=O)N1CCC2(CCN(Cc3ccccc3OC)CC2)CC1 was read as ALDH1A1 inh inactive, 12-hLO inh inactive and HPGD block inactive.
Screening COc1ccc(N2C(=O)CC(SCCc3nc4ccccc4[nH]3)C2=O)cc1 (configuration not stated) returned PNC inhibitor inactive, Lamin A splicing inactive, ALDH1A1 inh inactive, 12-hLO inh inactive and HPGD block inactive.
CCN(CC)c1nc(N)c2c(N)nc3c(c2c1C#N)CC(c1ccccc1)O3 (configuration not stated) was read as PNC inhibitor inactive, Lamin A splicing inconclusive, ALDH1A1 inh inconclusive, 12-hLO inh inactive and HPGD block inconclusive.
Screening Cc1cccc2cc(CN(Cc3ccco3)C(c3nnnn3CCc3ccccc3)C(C)C)c(=O)[nH]c12 (configuration not stated) returned PNC inhibitor -99, Lamin A splicing inconclusive, ALDH1A1 inh 32µM, 12-hLO inh inactive and HPGD block inconclusive.
Screening S=c1[nH]ncn1/N=C/c1ccc(Br)cc1 returned PNC inhibitor inactive, Lamin A splicing inactive, ALDH1A1 inh 31.6µM, 12-hLO inh inactive and HPGD block 22.4µM.
`O=C1COc2ccc(C(=O)CSc3nnc(Cc4cccs4)n3-c3ccccc3)cc2N1` gave PNC inhibitor inconclusive, Lamin A splicing inactive, ALDH1A1 inh 3.2µM, 12-hLO inh inactive and HPGD block inactive.
`C=CCn1c(SCc2nc3ccccc3nc2C)nnc1-c1ccoc1C` gave PNC inhibitor inconclusive, Lamin A splicing inactive, ALDH1A1 inh 1.6µM, 12-hLO inh inactive and HPGD block 25µM.
CCn1cc(Br)c(C(=O)Nc2ccc(OC)cc2)n1 was read as PNC inhibitor inactive, Lamin A splicing inactive, ALDH1A1 inh inactive, 12-hLO inh inactive and HPGD block inactive.
For O=C(c1cccc(F)c1)N1CCC2(CC1)CCN(C(c1ccccc1)c1ccccc1)CC2 the results were ALDH1A1 inh inactive, 12-hLO inh inactive and HPGD block inactive.
For CN(C(=O)COc1ccc(S(=O)(=O)N2CCOCC2)cc1[N+](=O)[O-])C1CCS(=O)(=O)C1 (configuration not stated) the results were Lamin A splicing inactive and ALDH1A1 inh 13µM.
`CCSC(C)CC1C/C(=N/O)c2c(CC)noc2C1` (configuration not stated) gave PNC inhibitor -86, Lamin A splicing inactive, ALDH1A1 inh inactive, 12-hLO inh inactive and HPGD block inconclusive.
Screening Cc1ccc(S(=O)(=O)c2cn(C)c3cc(N4CCCC(C)C4)c(F)cc3c2=O)c(C)c1 (configuration not stated) returned Lamin A splicing inactive.
CSc1ncnc2c1ncn2CC(=O)[C@H]1CC[C@H]2[C@H]3CCC4=CC(=O)CC[C@@]4(C)[C@@H]3CC[C@@]12C was read as ALDH1A1 inh inconclusive, 12-hLO inh inactive[11.4 µM] and HPGD block inactive.
For Cn1nnnc1SCC(=O)Nc1ccc(Br)cc1Cl the results were PNC inhibitor -100, Lamin A splicing inactive, ALDH1A1 inh inconclusive, 12-hLO inh inactive and HPGD block inactive.
Screening CS(=O)(=O)N1CCC2(CCCN(c3ccccn3)C2)CC1 returned ALDH1A1 inh inconclusive, 12-hLO inh inactive and HPGD block inconclusive.
OCCN1CCN(C(c2cccs2)c2ccc3cccnc3c2O)CC1 (configuration not stated) was read as PNC inhibitor inactive, Lamin A splicing inactive, ALDH1A1 inh 1.26µM, 12-hLO inh 14.1µM and HPGD block 3.55µM.
For Cc1cc(C)n(C(C)CC(=O)NCc2ccc(Cl)cc2)n1 (configuration not stated) the results were Lamin A splicing inactive.
Screening COC(=O)c1ccccc1NC(=O)CSc1nc(O)cc(=O)n1C1CCCC1 returned PNC inhibitor -89, Lamin A splicing inactive, ALDH1A1 inh inactive and 12-hLO inh inactive.
Screening c1ccc(Cc2nn3c(COc4ccccc4)nnc3s2)cc1 returned PNC inhibitor inconclusive, Lamin A splicing inactive, ALDH1A1 inh 5µM, 12-hLO inh inactive and HPGD block 10µM.
`O=C(NN=C1CCCC1)c1[nH]c2ccc(Br)cc2c1-c1ccccc1` gave ALDH1A1 inh 18µM.
COC(=O)[C@@]1(Cc2ccc(F)cc2)[C@H]2c3cc(C(=O)N(C)C)n(Cc4ccccc4)c3C[C@H]2CN1C(=O)c1ccccc1 was read as PNC inhibitor inactive, Lamin A splicing inconclusive, ALDH1A1 inh inactive, 12-hLO inh inactive and HPGD block inactive.
`CC1CCN(C(=S)c2ccc(O)cc2)CC1` gave PNC inhibitor inactive, Lamin A splicing inactive, ALDH1A1 inh inconclusive, 12-hLO inh inactive and HPGD block 32µM.
`Cc1sc(NC(=O)CCC(=O)O)c(C(N)=O)c1-c1ccccc1` gave PNC inhibitor inconclusive, Lamin A splicing inconclusive, ALDH1A1 inh 13µM, 12-hLO inh inactive and HPGD block 14µM.
Screening Cc1ccc2cc(C(c3nnnn3Cc3ccccc3)N3CCN(c4ccccc4)CC3)c(=O)[nH]c2c1 (configuration not stated) returned PNC inhibitor inactive, Lamin A splicing inactive, ALDH1A1 inh 25µM, 12-hLO inh inactive and HPGD block inactive.
Cc1ccc(S(=O)(=O)NCc2ccncc2)c(C)c1C was read as ALDH1A1 inh 32µM.
